Reference: PubChem BioAssay AID1159580 (chemical genetic matrix, 2015)
The campaign covered roughly 5,500 compounds. About 2,000 (36%) were called active. About 18% were inconclusive and are not listed. Cut-off read from the data, not from the text of the source: active = normalized growth mostly below about 0.91 (no sharp cut-off); inconclusive = no clear call, values can overlap the other calls; inactive = mostly above about 0.92. The list shows a part of the results.

Test: chemical genetic growth profiling, strain panel (AID 1159580);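 note: tested at 20 µM; growth read once vehicle control cultures reached saturation at 30 °C; 1 = growth at the plate median or of vehicle wells; lower values mean less growth of the strain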
Settings: growth OD

Measured: normalized growth

CC1=C(C(C)O)C2=NC1C=c1[nH]c(c(C)c1C(C)O)=Cc1[nH]c(c(CCC(=O)O)c1C)C=c1[nH]c(c(C)c1CCC(=O)O)=C2 (stereo not drawn)
active: S. cerevisiae deletion strains, locus YLR113W, strain HOG1, active compounds read low 1.19 [resistant]
inactive: S. cerevisiae deletion strains, locus YJL187C, strain SWE1, active compounds read low 0.995 | S. cerevisiae deletion strains, locus YJR043C, strain POL32, active compounds read low 0.93 | S. cerevisiae deletion strains, locus YJR066W, strain TOR1, active compounds read low 1.02 | S. cerevisiae deletion strains, locus YKL009W, strain mrt4, active compounds read low 1.04 | S. cerevisiae deletion strains, locus YKL068W, active compounds read low 1.01 | S. cerevisiae deletion strains, locus YKL085W, strain MDH1 (second series), active compounds read low 1.02 | S. cerevisiae deletion strains, locus YKL085W, strain MDH1, active compounds read low 1.02 | S. cerevisiae deletion strains, locus YKL160W, strain elf1, active compounds read low 0.99 | S. cerevisiae deletion strains, locus YKL190W, strain CNB1, active compounds read low 1 | S. cerevisiae deletion strains, locus YKR001C, strain vps1, active compounds read low 1 | S. cerevisiae deletion strains, locus YKR026C, strain gcn3, active compounds read low 0.989 | S. cerevisiae deletion strains, locus YKR091W, strain srl3, active compounds read low 1 | S. cerevisiae deletion strains, locus YLL001W, strain dnm1, active compounds read low 0.988 | S. cerevisiae deletion strains, locus YLL026W, active compounds read low 0.992 | S. cerevisiae deletion strains, locus YLL041C, strain sdh2, active compounds read low 0.995 | S. cerevisiae deletion strains, locus YLR027C, strain aat2, active compounds read low 0.982 | S. cerevisiae deletion strains, locus YLR039C, strain RIC1, active compounds read low 1.04 | S. cerevisiae deletion strains, locus YLR058C, strain SHM2, active compounds read low 1 | S. cerevisiae deletion strains, locus YLR102C, strain apc9, active compounds read low 1.02 | S. cerevisiae deletion strains, locus YLR221C, strain rsa3, active compounds read low 0.967 | S. cerevisiae deletion strains, locus YLR258W, strain gsy2, active compounds read low 0.996 | S. cerevisiae deletion strains, locus YLR262C, strain YPT6 (second series), active compounds read low 1.06 | S. cerevisiae deletion strains, locus YLR262C, strain YPT6, active compounds read low 1.01 | S. cerevisiae deletion strains, locus YLR268W, strain sec22, active compounds read low 1.01 | S. cerevisiae deletion strains, locus YLR320W, strain mms22, active compounds read low 0.938 | S. cerevisiae deletion strains, locus YLR330W, strain CHS5, active compounds read low 1.01 | S. cerevisiae deletion strains, locus YLR342W, strain FKS1 (second series), active compounds read low 0.995 | S. cerevisiae deletion strains, locus YLR342W, strain FKS1, active compounds read low 0.987 | S. cerevisiae deletion strains, locus YLR357W, strain rsc2, active compounds read low 0.923 | S. cerevisiae deletion strains, locus YLR370C, strain arc18, active compounds read low 0.988 | S. cerevisiae deletion strains, locus YLR371W, strain rom2, active compounds read low 1.02 | S. cerevisiae deletion strains, locus YLR384C, strain iki3, active compounds read low 0.99 | S. cerevisiae deletion strains, locus YLR418C, strain cdc73, active compounds read low 0.937 | S. cerevisiae deletion strains, locus YML016C, strain PPZ1, active compounds read low 1.01 | S. cerevisiae deletion strains, locus YML032C, strain rad52, active compounds read low 1 | S. cerevisiae deletion strains, locus YML120C, strain ndi1, active compounds read low 1 | S. cerevisiae deletion strains, locus YML124C, strain tub3, active compounds read low 1.02 | S. cerevisiae deletion strains, locus YMR058W, strain fet3, active compounds read low 0.943 | S. cerevisiae deletion strains, locus YMR078C, strain ctf18, active compounds read low 1.03 | S. cerevisiae deletion strains, locus YMR125W, strain sto1, active compounds read low 1 | S. cerevisiae deletion strains, locus YMR129W, active compounds read low 0.986 | S. cerevisiae deletion strains, locus YMR205C, strain PFK2, active compounds read low 0.943 | S. cerevisiae deletion strains, locus YMR223W, strain ubp8, active compounds read low 0.976 | S. cerevisiae deletion strains, locus YMR231W, strain pep5, active compounds read low 0.98 | S. cerevisiae deletion strains, locus YMR307W, strain GAS1, active compounds read low 0.82 | S. cerevisiae deletion strains, locus YNL067W, strain RPL9B, active compounds read low 0.996 | S. cerevisiae deletion strains, locus YNL071W, strain lat1, active compounds read low 0.963 | S. cerevisiae deletion strains, locus YNL183C, strain NPR1, active compounds read low 1.02 | S. cerevisiae deletion strains, locus YNL209W, strain ssb2, active compounds read low 0.999 | S. cerevisiae deletion strains, locus YNL233W, strain BNI4, active compounds read low 0.994 | S. cerevisiae deletion strains, locus YNL248C, strain rpa49, active compounds read low 0.971 | S. cerevisiae deletion strains, locus YNL250W, strain rad50, active compounds read low 1.03 | S. cerevisiae deletion strains, locus YNL271C, strain bni1, active compounds read low 1.01 | S. cerevisiae deletion strains, locus YNL298W, strain CLA4, active compounds read low 1.02 | S. cerevisiae deletion strains, locus YNL307C, strain MCK1, active compounds read low 1.02 | S. cerevisiae deletion strains, locus YNL322C, strain KRE1 (second series), active compounds read low 0.99 | S. cerevisiae deletion strains, locus YNR049C, strain mso1, active compounds read low 0.998 | S. cerevisiae deletion strains, locus YNR052C, strain pop2, active compounds read low 1.02 | S. cerevisiae deletion strains, locus YOL012C, strain htz1 0.754 | S. cerevisiae deletion strains, locus YOL147C, strain pex11, active compounds read low 1.01 | S. cerevisiae deletion strains, locus YOR001W, strain rrp6, active compounds read low 1 | S. cerevisiae deletion strains, locus YOR061W, strain CKA2, active compounds read low 1.01 | S. cerevisiae deletion strains, locus YOR069W, strain VPS5, active compounds read low 1.01 | S. cerevisiae deletion strains, locus YOR070C, strain gyp1, active compounds read low 0.989 | S. cerevisiae deletion strains, locus YOR080W, strain dia2, active compounds read low 0.987 | S. cerevisiae deletion strains, locus YOR083W, strain WHI5, active compounds read low 0.986 | S. cerevisiae deletion strains, locus YOR106W, strain vam3, active compounds read low 0.94 | S. cerevisiae deletion strains, locus YOR136W, strain idh2, active compounds read low 1.01 | S. cerevisiae deletion strains, locus YOR144C, strain elg1, active compounds read low 1.02 | S. cerevisiae deletion strains, locus YOR184W, strain ser1, active compounds read low 0.972 | S. cerevisiae deletion strains, locus YOR231W, strain MKK1, active compounds read low 1.13 | S. cerevisiae deletion strains, locus YOR265W, strain rbl2, active compounds read low 0.995 | S. cerevisiae deletion strains, locus YOR270C, strain vph1, active compounds read low 0.915 | S. cerevisiae deletion strains, locus YOR290C, strain snf2, active compounds read low 0.984 | S. cerevisiae deletion strains, locus YOR316C, strain cot1, active compounds read low 1.02 | S. cerevisiae deletion strains, locus YPL051W, strain arl3, active compounds read low 0.984 | S. cerevisiae deletion strains, locus YPL055C, strain LGE1, active compounds read low 0.973 | S. cerevisiae deletion strains, locus YPL078C, strain atp4, active compounds read low 0.996 | S. cerevisiae deletion strains, locus YPL106C, strain sse1, active compounds read low 0.93 | S. cerevisiae deletion strains, locus YPL240C, strain hsp82, active compounds read low 0.996 | S. cerevisiae deletion strains, locus YPL256C, strain CLN2, active compounds read low 1.07 | S. cerevisiae deletion strains, locus YPR119W, strain clb2, active compounds read low 1.02 | S. cerevisiae deletion strains, locus YPR141C, strain kar3, active compounds read low 1.05 | S. cerevisiae deletion strains, locus YPR163C, strain tif3, active compounds read low 1.01 | S. cerevisiae deletion strains, locus YPR167C, strain met16, active compounds read low 1 | S. cerevisiae deletion strains, strain wtn01, active compounds read low 0.981 | S. cerevisiae strains, strain wild type, active compounds read low 0.968
